About 2,000 (36%) of roughly 5,500 compounds were called active. About 18% were inconclusive and are not listed. Cut-off read from the data, not from the text of the source: active = normalized growth mostly below about 0.91 (no sharp cut-off); inconclusive = no clear call, values can overlap the other calls; inactive = mostly above about 0.92. Some of the results follow.
Assay: chemical genetic growth profiling, strain panel (AID 1159580);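 note: tested at 20 µM; growth read once vehicle control cultures reached saturation at 30 °C; 1 = growth at the plate median or of vehicle wells; lower values mean less growth of the strain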
Conditions: S. cerevisiae deletion strains, growth OD

Measured: normalized growth

Cc1ccc(/C=C2\CCc3ccccc3C2=O)o1
active: locus YAL013W, strain DEP1, active compounds read low 0.451 | locus YBR229C, strain ROT2, active compounds read low 0.43 | locus YDL101C, strain DUN1, active compounds read low 0.472 | locus YDL134C, strain PPH21, active compounds read low 0.381 | locus YDR150W, strain NUM1, active compounds read low 0.563 | locus YEL061C, strain CIN8, active compounds read low 0.531 | locus YGR078C, strain PAC10, active compounds read low 0.794 | locus YHR030C, strain SLT2, active compounds read low 0.126 | locus YHR087W, strain rtc3, active compounds read low 0.528 | locus YJR043C, strain POL32, active compounds read low 0.421 | locus YJR075W, strain HOC1, active compounds read low 0.676 | locus YLR039C, strain RIC1, active compounds read low 0.275 | locus YLR058C, strain SHM2 (second series), active compounds read low 0.934 | locus YLR085C, strain ARP6, active compounds read low 0.208 | locus YLR262C, strain YPT6, active compounds read low 0.354 | locus YML094W, strain GIM5, active compounds read low 0.347 | locus YMR219W, strain ESC1, active compounds read low 0.765 | locus YMR263W, strain SAP30, active compounds read low 0.464 | locus YNL153C, strain GIM3, active compounds read low 0.459 | locus YNL298W, strain CLA4 (second series), active compounds read low 0.315 | locus YNL322C, strain KRE1, active compounds read low 0.755 | locus YNR030W, strain Alg12, active compounds read low 0.205 | locus YPL055C, strain LGE1, active compounds read low 0.263 | locus YPL241C, strain CIN2, active compounds read low 0.224 | locus YPR135W, strain CTF4, active compounds read low 0.264

Reference: PubChem BioAssay AID1159580 (chemical genetic matrix, 2015)
